Experimental data as given in the supplement of paper PMC8728848.
The sample as a whole holds a higher share of the strongest signals than the screen did.

Experiments:
Test in all cases: glycan array binding signal (z-score within array); higher = stronger binding
Conditions in all cases: glycan notation: IUPAC condensed, linker removed
Fuc(a1-2)Gal = molecular target: Fuc(a1-2)Gal
Procedure, shortened: (§1)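 The Consortium for Functional Glycomics database supplied 3228 glycan arrays, of which those lacking an available protein sequence were dropped. The binding signal, a within-array Z-score, was averaged across arrays of the same protein sequence and across linkers. Negative scores can be read as non-binding.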

Fuc(a1-2)Gal(b1-3)GalNAc = molecular target: Fuc(a1-2)Gal(b1-3)GalNAc
Procedure, shortened: as §1

[1] = molecular target: Fuc(a1-2)Gal(b1-4)GlcNAc(b1-2)Man(a1-3)[Fuc(a1-2)Gal(b1-4)GlcNAc(b1-2)Man(a1-6)]Man(b1-4)GlcNAc(b1-4)[Fuc(a1-6)]GlcNAc
Procedure, shortened: as §1

Fuc(a1-2)[Gal(a1-3)]Gal = molecular target: Fuc(a1-2)[Gal(a1-3)]Gal
Procedure, shortened: as §1

[2] = molecular target: Fuc(a1-2)[Gal(a1-3)]Gal(b1-3)GlcNAc(b1-2)Man(a1-3)[Fuc(a1-2)[Gal(a1-3)]Gal(b1-3)GlcNAc(b1-2)Man(a1-6)]Man(b1-4)GlcNAc(b1-4)GlcNAc
Procedure, shortened: as §1

[3] = molecular target: Fuc(a1-2)[GalNAc(a1-4)]Gal(b1-4)GlcNAc
Procedure, shortened: as §1

Gal(b1-3)Gal = molecular target: Gal(b1-3)Gal
Procedure, shortened: as §1

Gal(b1-3)Gal(b1-4)GlcNAc = molecular target: Gal(b1-3)Gal(b1-4)GlcNAc
Procedure, shortened: as §1

Gal(b1-3)GalNAc = molecular target: Gal(b1-3)GalNAc
Procedure, shortened: as §1

Gal(b1-3)GalNAc(b1-3)Gal = molecular target: Gal(b1-3)GalNAc(b1-3)Gal
Procedure, shortened: as §1

[4] = molecular target: Gal(b1-3)GalNAc(b1-4)Gal(b1-4)Glc
Procedure, shortened: as §1

[5] = molecular target: Gal(b1-3)GalNAc(b1-4)[Neu5Ac(a2-3)]Gal(b1-4)Glc
Procedure, shortened: as §1

[6] = molecular target: Gal(b1-3)GlcNAc(b1-2)Man(a1-3)[GlcNAc(b1-4)][Gal(b1-3)GlcNAc(b1-2)Man(a1-6)]Man(b1-4)GlcNAc(b1-4)GlcNAc
Procedure, shortened: as §1

[7] = molecular target: Gal(b1-3)[Neu5Ac(a2-6)]GalNAc
Procedure, shortened: as §1

[8] = molecular target: Gal(b1-3)[Neu5Ac(a2-6)]GlcNAc(b1-4)Gal(b1-4)Glc
Procedure, shortened: as §1

[9] = molecular target: Gal(b1-4)GalNAc(a1-3)[Fuc(a1-2)]Gal(b1-4)GlcNAc
Procedure, shortened: as §1

Gal(b1-4)Glc6S = molecular target: Gal(b1-4)Glc6S
Procedure, shortened: as §1

[10] = molecular target: Gal(b1-4)GlcNAc(b1-2)Man(a1-6)[Man(a1-3)]Man(b1-4)GlcNAc(b1-4)GlcNAc
Procedure, shortened: as §1

[11] = molecular target: Gal(b1-4)GlcNAc(b1-3)Gal(b1-3)GlcNAc
Procedure, shortened: as §1

[12] = molecular target: Gal(b1-4)GlcNAc(b1-3)Gal(b1-4)Glc
Procedure, shortened: as §1

[13] = molecular target: Gal(b1-4)GlcNAc(b1-3)Gal(b1-4)GlcNAc(b1-2)[Gal(b1-4)GlcNAc(b1-3)Gal(b1-4)GlcNAc(b1-6)]Man(a1-6)[Gal(b1-4)GlcNAc(b1-3)Gal(b1-4)GlcNAc(b1-2)Man(a1-3)]Man(b1-4)GlcNAc(b1-4)[Fuc(a1-6)]GlcNAc
Procedure, shortened: as §1

[14] = molecular target: Gal(b1-4)GlcNAc(b1-3)Gal(b1-4)GlcNAc(b1-3)Gal(b1-4)GlcNAc(b1-2)[Gal(b1-4)GlcNAc(b1-3)Gal(b1-4)GlcNAc(b1-3)Gal(b1-4)GlcNAc(b1-6)]Man(a1-6)[Gal(b1-4)GlcNAc(b1-3)Gal(b1-4)GlcNAc(b1-3)Gal(b1-4)GlcNAc(b1-2)Man(a1-3)]Man(b1-4)GlcNAc(b1-4)[Fuc(a1-6)]GlcNAc
Procedure, shortened: as §1

[15] = molecular target: Gal(b1-4)GlcNAc(b1-6)Gal(b1-4)GlcNAc
Procedure, shortened: as §1

[16] = molecular target: Gal(b1-4)GlcNAc(b1-6)[Gal(b1-3)]GalNAc
Procedure, shortened: as §1

Gal(b1-6)Gal = molecular target: Gal(b1-6)Gal
Procedure, shortened: as §1

Gal3S(b1-4)GlcNAc = molecular target: Gal3S(b1-4)GlcNAc
Procedure, shortened: as §1

[17] = molecular target: Gal3S(b1-4)[Fuc(a1-3)]GlcNAc6S
Procedure, shortened: as §1

Gal6P(b1-4)GlcNAc = molecular target: Gal6P(b1-4)GlcNAc
Procedure, shortened: as §1

Gal6S(b1-3)GlcNAc6S = molecular target: Gal6S(b1-3)GlcNAc6S
Procedure, shortened: as §1

[18] = molecular target: GalNAc(a1-3)GalNAc(b1-3)Gal(a1-4)Gal(b1-4)GlcNAc
Procedure, shortened: as §1

[19] = molecular target: GlcA3S(b1-3)Gal(b1-4)GlcNAc(b1-2)Man
Procedure, shortened: as §1

[20] = molecular target: GlcNAc(b1-3)Gal(b1-4)GlcNAc(b1-6)[Gal(b1-3)]GalNAc
Procedure, shortened: as §1

Man(a1-2)Man(a1-3)Man = molecular target: Man(a1-2)Man(a1-3)Man
Procedure, shortened: as §1

[21] = molecular target: Man(a1-3)[Man(a1-6)]Man(b1-4)GlcNAc(b1-4)[Fuc(a1-6)]GlcNAc
Procedure, shortened: as §1

Man(b1-4)GlcNAc = molecular target: Man(b1-4)GlcNAc
Procedure, shortened: as §1

[22] = molecular target: Neu5Ac(a2-3)Gal(b1-3)GlcNAc(b1-2)Man(a1-3)[Neu5Ac(a2-3)Gal(b1-3)GlcNAc(b1-2)Man(a1-6)]Man(b1-4)GlcNAc(b1-4)GlcNAc
Procedure, shortened: as §1

[23] = molecular target: Neu5Ac(a2-3)Gal(b1-3)GlcNAc(b1-6)GalNAc
Procedure, shortened: as §1

[24] = molecular target: Neu5Ac(a2-3)Gal(b1-4)GlcNAc(b1-3)Gal
Procedure, shortened: as §1

[25] = molecular target: Neu5Ac(a2-3)Gal(b1-4)GlcNAc(b1-3)Gal(b1-4)GlcNAc(b1-2)Man(a1-3)[Neu5Ac(a2-3)Gal(b1-4)GlcNAc(b1-3)Gal(b1-4)GlcNAc(b1-2)Man(a1-6)]Man(b1-4)GlcNAc(b1-4)GlcNAc
Procedure, shortened: as §1

[26] = molecular target: Neu5Ac(a2-3)Gal(b1-4)GlcNAc(b1-6)[Gal(b1-3)]GalNAc
Procedure, shortened: as §1

[27] = molecular target: Neu5Ac(a2-3)Gal(b1-4)[Fuc(a1-3)]GlcNAc(b1-2)Man
Procedure, shortened: as §1

[28] = molecular target: Neu5Ac(a2-3)Gal(b1-4)[Fuc(a1-3)]GlcNAc(b1-3)Gal(b1-4)GlcNAc
Procedure, shortened: as §1

[29] = molecular target: Neu5Ac(a2-3)[Neu5Ac(a2-6)]GalNAc
Procedure, shortened: as §1

[30] = molecular target: Neu5Ac(a2-6)Gal(b1-4)GlcNAc(b1-2)Man(a1-3)[GlcNAc(b1-4)][Neu5Ac(a2-6)Gal(b1-4)GlcNAc(b1-2)Man(a1-6)]Man(b1-4)GlcNAc(b1-4)GlcNAc
Procedure, shortened: as §1

[31] = molecular target: Neu5Ac(a2-6)Gal(b1-4)GlcNAc(b1-2)Man(a1-6)[Gal(b1-4)GlcNAc(b1-2)Man(a1-3)]Man(b1-4)GlcNAc(b1-4)GlcNAc
Procedure, shortened: as §1

[32] = molecular target: Neu5Ac(a2-6)Gal(b1-4)GlcNAc(b1-3)Gal(b1-4)GlcNAc(b1-3)Gal(b1-4)GlcNAc
Procedure, shortened: as §1

[33] = molecular target: Neu5Ac(a2-6)Gal(b1-4)GlcNAc(b1-3)Gal(b1-4)[Fuc(a1-3)]GlcNAc(b1-3)Gal(b1-4)[Fuc(a1-3)]GlcNAc
Procedure, shortened: as §1

[34] = molecular target: Neu5Ac(a2-6)Gal(b1-4)GlcNAc6S
Procedure, shortened: as §1

[35] = molecular target: Neu5Ac(b2-6)Gal(b1-4)GlcNAc
Procedure, shortened: as §1

[36] = molecular target: Neu5Gc(a2-8)Neu5Gc(a2-6)Gal(b1-4)GlcNAc
Procedure, shortened: as §1

B1: Epa1 (Candida glabrata) (protein)
chain: MGSSHHHHHHSSGLVPRGSHMTSSNDISLASKDPTTFPLGCSPDITTPKKGLSMELYSYDFRKKGSYPCWDAAYLDPNYPRTGYKSHRLLAKVDGVTGNINFYYHATKGCTPQLGHLPASYNYPKPLTMTNFTMLLYGYFRPKVTGFHTFTISADDLLFVNFGAGNAFDCCRRDSSADHFGNYQAYAIWGSKTAKDELTVHLDAGVYYPIRLFYNNREYDGALSFTFKTESNENTVSDFSEYFFSLDDTEEGCPGLISYD
Fuc(a1-2)Gal
  glycan array binding signal (z-score): -0.506
Fuc(a1-2)Gal(b1-3)GalNAc
  glycan array binding signal (z-score): -0.25
[1]
  glycan array binding signal (z-score): -0.2
Fuc(a1-2)[Gal(a1-3)]Gal
  glycan array binding signal (z-score): -0.213
[2]
  glycan array binding signal (z-score): -0.325
[3]
  glycan array binding signal (z-score): -0.299
Gal(b1-3)Gal
  glycan array binding signal (z-score): 3.63
Gal(b1-3)Gal(b1-4)GlcNAc
  glycan array binding signal (z-score): 8.5
Gal(b1-3)GalNAc
  glycan array binding signal (z-score): 3.51
Gal(b1-3)GalNAc(b1-3)Gal
  glycan array binding signal (z-score): 6.23
[4]
  glycan array binding signal (z-score): 9.89
[5]
  glycan array binding signal (z-score): 4.04
[6]
  glycan array binding signal (z-score): 0.171
[7]
  glycan array binding signal (z-score): 4.22
[8]
  glycan array binding signal (z-score): -0.213
[9]
  glycan array binding signal (z-score): -0.197
Gal(b1-4)Glc6S
  glycan array binding signal (z-score): 0.304
[10]
  glycan array binding signal (z-score): -0.169
[11]
  glycan array binding signal (z-score): -0.155
[12]
  glycan array binding signal (z-score): 0.551
[13]
  glycan array binding signal (z-score): 3.08
[14]
  glycan array binding signal (z-score): 3.06
[15]
  glycan array binding signal (z-score): 3.12
[16]
  glycan array binding signal (z-score): 4.02
Gal(b1-6)Gal
  glycan array binding signal (z-score): 0.429
Gal3S(b1-4)GlcNAc
  glycan array binding signal (z-score): -0.442
[17]
  glycan array binding signal (z-score): -0.394
Gal6P(b1-4)GlcNAc
  glycan array binding signal (z-score): -0.272
Gal6S(b1-3)GlcNAc6S
  glycan array binding signal (z-score): -0.014
[18]
  glycan array binding signal (z-score): -0.312
[19]
  glycan array binding signal (z-score): -0.3
[20]
  glycan array binding signal (z-score): 1.03
Man(a1-2)Man(a1-3)Man
  glycan array binding signal (z-score): -0.318
[21]
  glycan array binding signal (z-score): -0.271
Man(b1-4)GlcNAc
  glycan array binding signal (z-score): -0.281
[22]
  glycan array binding signal (z-score): -0.325
[23]
  glycan array binding signal (z-score): -0.293
[24]
  glycan array binding signal (z-score): -0.288
[25]
  glycan array binding signal (z-score): -0.257
[26]
  glycan array binding signal (z-score): 1.45
[27]
  glycan array binding signal (z-score): -0.346
[28]
  glycan array binding signal (z-score): -0.214
[29]
  glycan array binding signal (z-score): -0.328
[30]
  glycan array binding signal (z-score): -0.32
[31]
  glycan array binding signal (z-score): -0.14
[32]
  glycan array binding signal (z-score): -0.267
[33]
  glycan array binding signal (z-score): -0.272
[34]
  glycan array binding signal (z-score): -0.335
[35]
  glycan array binding signal (z-score): -0.248
[36]
  glycan array binding signal (z-score): -0.309
